From PubChem BioAssay (NCATS) come the findings set out here.

Results filed as inconclusive are left out. Activity calls are given as the source filed them. The call rests on the fitted dose curve; in most records, active means well fitted inhibition curve with a large enough effect; inconclusive means small, poorly fitted or top-dose-only effect; inactive means flat fitted curve, though single readings scatter.

Assay in all cases: qHTS profiling for inhibitors of Plasmodium falciparum proliferation (AID 504749); further: nearly all actives have a fitted effect of over 60% in size
Holding throughout (conditions): P. falciparum in erythrocytes, SYBR Green DNA, 72 h; series mostly up to 28.7 µM

One assay concerns ATS189. Summed up:
(§1)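 SYBR Green fluorescence of parasite DNA, read after lysis and overnight dark incubation, measured growth over 72 h in erythrocyte culture at 0.3% parasitemia and 2.5% hematocrit. Data normalised to DMSO and 0.29 uM artemisinin, with plate-drift correction.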

The subject of a further assay is C2A. Summed up:
as §1

The subject of a further assay is CP185. Summed up:
as §1

A further assay concerns CP192. Summed up: as §1
The next assay concerns CP201. Summed up:
as §1

Another assay concerns CP211. Summed up:
as §1

A further assay relates to CP215. Put shortly:
as §1

A further assay deals with CP217. Put shortly:
as §1

The next assay deals with CP237. Summed up:
as §1

The next assay concerns CP238. Put shortly: as §1
The subject of the next assay is CP247. Summed up:
as §1

For the next assay, the system named is CP250. Put shortly: as §1
The subject of the next assay is CP252. Summed up: as §1
The test system of the next assay is CP256. Summed up:
as §1

The next assay concerns CP260. Summed up:
as §1

A further assay concerns AA1029. Summed up: as §1
The test system of another assay is AS120. Summed up:
as §1

The test system of the next assay is ATS95. Put shortly:
as §1

The test system of a further assay is CP191. Summed up: as §1
The next assay deals with CP194. Summed up: as §1
Potency means the concentration at half of the fitted maximal effect.

For `Cc1cccc(C)c1OCC(C)N` (stereo not given), the Potency result with ATS189, with CP192, in the assay with CP211, in the assay with CP215, in the assay with CP217 and with CP247 was “inactive” each time. Besides, the call in the assay on C2A, in the assay on CP185, in the assay on CP201, in the assay on CP238, in the assay with CP250 and in the assay with CP252 was inactive. Also, the outcome with CP256 and in the assay with CP260 was inactive. Further, the Potency in the assay with CP237 is 6.31 µM (active).

For the compound `CC/C(=C(\c1ccccc1)c1ccc(OCCN(C)C)cc1)c1ccccc1`, the Potency entry in the assay on CP192 was “inactive”. Moreover, the Potency in the assay on CP217 is 11.2 µM (active).

Regarding `CCN(CC)CCNC(=O)c1ccc(N)cc1`, the outcome in the assay with AA1029, with ATS95, in the assay on C2A, in the assay on CP185, in the assay with CP201 and in the assay with CP238 was inactive. Besides, the call with CP250, in the assay with CP252, in the assay on CP256 and with CP260 was inactive. Further, the Potency entry in the assay with AS120, with ATS189, in the assay on CP191, in the assay with CP192, in the assay with CP194 and with CP211 was “inactive” in each case. The Potency result in the assay with CP215, in the assay with CP217, in the assay with CP237 and with CP247 was “inactive” each time.

As for `NC(N)=Nc1nc(CSCC/C(N)=N/S(N)(=O)=O)cs1`, the compound was called inactive in the assay with AA1029, in the assay on ATS95, in the assay on C2A, in the assay with CP185, in the assay on CP201 and in the assay on CP238. Further, the call with CP250, with CP252, with CP256 and in the assay on CP260 was inactive. Besides, the Potency result with AS120, in the assay with ATS189, with CP191, with CP192, with CP194 and in the assay with CP211 was “inactive” in each case. The Potency result with CP215, with CP217, in the assay with CP237 and in the assay on CP247 was “inactive” in each case.

Turning to `C[N+](C)(C)CCCCCC[N+](C)(C)C`, the result in the assay on AA1029, in the assay on ATS95, with C2A, with CP185, in the assay with CP201 and with CP238 was inactive. The compound was classed as inactive with CP250, in the assay on CP252, in the assay on CP256 and in the assay on CP260. For the same compound, the Potency result in the assay with AS120, in the assay with ATS189, in the assay with CP191, in the assay on CP192, with CP194 and with CP211 was “inactive” in each case. The Potency result in the assay with CP215, in the assay with CP217, in the assay on CP237 and in the assay with CP247 was “inactive” in each case.

Regarding `NCCS`, the result with AA1029, in the assay on ATS95, in the assay with C2A, in the assay on CP185, with CP201 and with CP238 was inactive. Moreover, the outcome in the assay on CP250, in the assay with CP252, with CP256 and in the assay on CP260 was inactive. Moreover, the Potency result in the assay with AS120, with ATS189, in the assay on CP191, with CP192, with CP194 and with CP211 was “inactive” throughout. Moreover, the Potency result with CP215, with CP217, with CP237 and in the assay on CP247 was “inactive” in each case.

On to `CC(=O)O[C@]1(C(C)=O)CC[C@H]2[C@@H]3C=C(Cl)C4=CC(=O)[C@@H]5C[C@@H]5[C@]4(C)[C@H]3CC[C@@]21C`, for which the Potency entry in the assay on ATS189 and with CP247 was “inactive” throughout. The compound was classed as inactive with CP185, in the assay with CP238, with CP250 and with CP252.

With `O=C(O)c1c(Cl)c(Cl)c(Cl)c(Cl)c1-c1c2cc(I)c(=O)c(I)c-2oc2c(I)c(O)c(I)cc12`, the outcome with AA1029, with ATS95, in the assay on C2A, with CP185, with CP201 and in the assay on CP238 was inactive. Further, the result with CP250, in the assay with CP252, in the assay on CP256 and in the assay on CP260 was inactive. The Potency entry in the assay with AS120, in the assay with ATS189, with CP191, with CP192, in the assay on CP194 and in the assay on CP211 was “inactive” each time. Also, the Potency result with CP215, in the assay with CP217, in the assay on CP237 and with CP247 was “inactive” in each case.

Regarding `Cc1cnc(C(=O)O)c[n+]1[O-]`, the outcome in the assay with AA1029, with ATS95, in the assay on C2A, in the assay with CP185, in the assay on CP201 and in the assay with CP238 was inactive. For the same compound, the call in the assay with CP250, with CP252 and with CP256 was inactive. Moreover, the Potency result with AS120, with ATS189, with CP191, in the assay with CP192, in the assay on CP194 and in the assay with CP211 was “inactive” throughout. Also, the Potency entry in the assay on CP215, with CP217, in the assay on CP237 and with CP247 was “inactive” each time.

`CCOC(=O)O[C@]1(C(=O)OCCl)CC[C@@H]2[C@H]3CCC4=CC(=O)C=C[C@]4(C)[C@@H]3[C@@H](O)C[C@@]21C`: the call in the assay on AA1029, in the assay with ATS95, in the assay on C2A, with CP185, in the assay on CP201 and in the assay with CP238 was inactive. The compound was called inactive in the assay on CP250, in the assay with CP252, in the assay with CP256 and in the assay on CP260. For the same compound, the Potency result in the assay on AS120, in the assay on ATS189, with CP191, in the assay on CP192, in the assay on CP194 and in the assay on CP211 was “inactive” in each case. The Potency result with CP217, with CP237 and in the assay with CP247 was “inactive” throughout.

In the case of `COc1ccc(Cc2nccc3cc(OC)c(OC)cc23)cc1OC`, the call in the assay with AA1029, in the assay with ATS95, in the assay on C2A, in the assay on CP185, with CP201 and in the assay with CP238 was inactive. For the same compound, the compound was called inactive with CP250, in the assay with CP252, in the assay on CP256 and with CP260. In addition, the Potency entry with AS120, with ATS189, in the assay with CP191, in the assay with CP192, in the assay with CP194 and with CP211 was “inactive” each time. Further, the Potency result in the assay on CP217 and with CP237 was “inactive” in each case.

With `Clc1ccc(Cn2c(CN3CCCC3)nc3ccccc32)cc1`, the result in the assay with AA1029, in the assay with ATS95, in the assay with C2A, in the assay with CP185, in the assay on CP201 and in the assay on CP238 was inactive. The result in the assay on CP250, in the assay with CP252 and in the assay on CP256 was inactive. The Potency result in the assay on AS120, in the assay with ATS189, in the assay with CP191, in the assay with CP192, in the assay on CP194 and in the assay on CP211 was “inactive” in each case. Further, the Potency entry in the assay on CP217 and in the assay on CP247 was “inactive” throughout.

Take `CC1=C(/C=C/C(C)=C/C=C/C(C)=C/C(=O)Nc2ccc(O)cc2)C(C)(C)CCC1`: the Potency with AS120 is 10 µM (active); in the assay on ATS189 it was 7.94 µM (active); in the assay on CP191, 7.94 µM (active); with CP192, 9.53 µM (active); in the assay with CP194 it was 13.5 µM (active); in the assay on CP211, 10.7 µM (active). In addition, the Potency with CP215 is 10.7 µM (active); in the assay on CP247, 7.94 µM (active). In addition, the call in the assay with CP256 was inactive.

As for `O=C1NC(=O)C(c2ccccc2)(c2ccccc2)N1`, the call in the assay with AA1029, in the assay on ATS95, in the assay with C2A, in the assay on CP185, in the assay with CP201 and with CP238 was inactive. Besides, the result with CP250, with CP252, with CP256 and in the assay on CP260 was inactive. Besides, the Potency entry in the assay with AS120, with ATS189, in the assay with CP191, in the assay on CP192, with CP194 and with CP211 was “inactive” in each case. The Potency entry with CP215, with CP217, with CP237 and in the assay on CP247 was “inactive” throughout.

Take `O=C(O)c1cc(-c2ccccc2)nc2ccccc12`: the call with AA1029, with ATS95, in the assay with C2A, with CP185, with CP201 and in the assay with CP238 was inactive. In addition, the call in the assay with CP250, in the assay on CP252, with CP256 and in the assay with CP260 was inactive. Moreover, the Potency result in the assay on AS120, in the assay on ATS189, with CP191, in the assay with CP192, with CP194 and in the assay on CP211 was “inactive” each time. The Potency entry with CP215, with CP217, in the assay with CP237 and in the assay on CP247 was “inactive” throughout.

Take `COc1ccccc1N1CCN(CCCNc2cc(=O)n(C)c(=O)n2C)CC1`: the result in the assay with AA1029, with ATS95, in the assay with C2A, with CP185, in the assay on CP201 and in the assay with CP238 was inactive. The result in the assay with CP250, in the assay with CP252, in the assay with CP256 and in the assay with CP260 was inactive. Moreover, the Potency entry with AS120, with ATS189, with CP191, in the assay with CP192, with CP194 and with CP211 was “inactive” throughout. Besides, the Potency entry in the assay with CP215, with CP217, in the assay on CP237 and in the assay on CP247 was “inactive” in each case.

Take `CCCCCN(C)CCC(O)(P(=O)(O)O)P(=O)(O)O`: the compound was called inactive with AA1029, with ATS95, with C2A, with CP185, in the assay on CP201 and in the assay on CP238. Also, the result with CP250, with CP252, with CP256 and in the assay on CP260 was inactive. The Potency entry in the assay on AS120, in the assay with ATS189, in the assay on CP191, in the assay on CP192, with CP194 and in the assay on CP211 was “inactive” each time. The Potency entry with CP215, with CP217, in the assay with CP237 and in the assay with CP247 was “inactive” throughout.
